This is part of a sample that, as a whole, favours compounds with a hit. Of some 83,000 tested, about 20% had one in any assay.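 Compound tested at a single concentration for 48 hours in 96-well plates; a percent growth value below 10 was scored as active.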 Unmarked numbers belong to inactive results. Active and inactive are the calls of the source.

Test systems include DU-145 prostate; K-562 leukemia; MALME-3M melanoma; MDA-MB-231 breast; RXF 393 renal; SF-268 CNS; SF-295 CNS; SF-539 CNS; UACC-257 melanoma; M14 melanoma; HCT-15 colon; HT29 colon; SNB-75 CNS; SNB-19 CNS; U251 CNS; PC-3 prostate; SK-MEL-5 melanoma; UACC-62 melanoma; LOX IMVI melanoma; SK-MEL-28 melanoma.
Assay in all cases: NCI-60 one-dose screen, 48 h (100 = growth as untreated, 0 = no growth, -100 = all killed)
Conditions in all cases: 10 µM unless noted

Regarding `CN(C)CC#Cc1ccc2ncc(C#N)c(Nc3ccc(F)c(Cl)c3)c2c1`, the growth in the test on DU-145 prostate is 22.4%; in the test with K-562 leukemia, 51.4%; in the test with MALME-3M melanoma it was 45.1%; in the test with MDA-MB-231 breast, 56.1%; in the test with RXF 393 renal it was 32.4%; with SF-268 CNS, 59.2%. The growth was 65.4% in the test with SF-295 CNS; 62.4% with SF-539 CNS; 76% with UACC-257 melanoma; 40.5% in the test on M14 melanoma; 32% in the test on HCT-15 colon; 66% in the test on HT29 colon. Moreover, the growth in the test on SNB-75 CNS was 48.1%; in the test on SNB-19 CNS, 76.4%; in the test on U251 CNS it was 63.8%; in the test with PC-3 prostate it was 40.5%; in the test with SK-MEL-5 melanoma, 51.4%; with UACC-62 melanoma it was 42.9%. The figures for the growth with LOX IMVI melanoma and in the test with SK-MEL-28 melanoma were 49% and 69.4%, respectively.

For the compound `CCCCCCN1C(=O)/C(=c2\sc3n(c2=O)C2C(NN=3)N(CC)C(=O)N2CC)c2ccccc21` (stereo not given), the growth was 24.4% in the test on DU-145 prostate; 6.81% (active) in the test with K-562 leukemia; 6.95% (active) in the test with MALME-3M melanoma; 14.8% in the test on MDA-MB-231 breast; 25.8% in the test on RXF 393 renal; 27.5% with SF-268 CNS. The growth was -23% (active) in the test with SF-295 CNS; -54.9% (active) in the test with SF-539 CNS; 39.3% with UACC-257 melanoma; 20.3% with M14 melanoma; 1.65% (active) with HCT-15 colon; -24.7% (active) in the test on HT29 colon. For the same compound, the growth in the test on SNB-75 CNS is -38.4% (active); with SNB-19 CNS it was 22.5%; with U251 CNS, -21.3% (active); in the test with PC-3 prostate, 15.2%; with SK-MEL-5 melanoma it was 26.8%; in the test on UACC-62 melanoma, 30.7%. Besides, the growth is -23% (active) with LOX IMVI melanoma and 35.1% with SK-MEL-28 melanoma.

As to `c1ccc2c(c1)Nc1ccncc1S2`, the growth in the test with DU-145 prostate was 118%; with K-562 leukemia it was 112%; with MALME-3M melanoma, 111%; with MDA-MB-231 breast it was 87.8%; with RXF 393 renal, 4.28% (active); with SF-268 CNS, 99.3%. In addition, the growth with SF-295 CNS is 101%; with SF-539 CNS, 84.4%; with UACC-257 melanoma, 108%; in the test with M14 melanoma, 95.1%; in the test with HCT-15 colon, 99.7%; in the test on HT29 colon, 90.5%. Also, the growth in the test with SNB-75 CNS was 86.3%; in the test on SNB-19 CNS, 107%; with U251 CNS it was 102%; in the test on PC-3 prostate, 91.2%; in the test with SK-MEL-5 melanoma it was 93.3%; in the test on UACC-62 melanoma it was 96.8%. In addition, the growth in the test with LOX IMVI melanoma was 85.8%; with SK-MEL-28 melanoma it was 128%.

Consider `COc1ccc2c(c1)nc(NNC(=O)c1cnccn1)c1cccn12`, for which the growth is 31.1% in the test on DU-145 prostate; 13.9% in the test on K-562 leukemia; 46.3% in the test on MALME-3M melanoma; 30.4% with MDA-MB-231 breast; 48% in the test on RXF 393 renal; 30.4% in the test on SF-268 CNS. Moreover, the growth is 13.6% in the test with SF-295 CNS; 23.5% in the test on SF-539 CNS; 25.7% with UACC-257 melanoma; 8.27% (active) with M14 melanoma; 21.5% in the test with HCT-15 colon; 27.2% with HT29 colon. Besides, the growth is 70.5% in the test on SNB-75 CNS; 31.3% with SNB-19 CNS; 27.3% in the test with U251 CNS; 39.4% with PC-3 prostate; 26.4% in the test with SK-MEL-5 melanoma; 11.5% in the test with UACC-62 melanoma. The growth with LOX IMVI melanoma was 9.17% (active); in the test with SK-MEL-28 melanoma, 25.1%.

On to `COc1ccc(C2CC(c3ccc(Nc4ccnc5cc(Cl)ccc45)cc3)=NN2C=O)cc1` (stereo not given), for which the growth in the test with DU-145 prostate was 73.4%; in the test on K-562 leukemia, 17.4%; in the test with MALME-3M melanoma, 62%; with MDA-MB-231 breast it was 78.8%; with RXF 393 renal, 76.7%; in the test on SF-268 CNS, 58%. Moreover, the growth was 51.5% with SF-295 CNS; 94.6% with SF-539 CNS; 93.5% in the test with UACC-257 melanoma; 50.5% in the test with M14 melanoma; 23.6% in the test on HCT-15 colon; 33.2% in the test on HT29 colon. The growth with SNB-75 CNS was 77.1%; in the test on SNB-19 CNS it was 81.5%; in the test with U251 CNS, 63.4%; in the test on PC-3 prostate, 72.3%; in the test with SK-MEL-5 melanoma, 41.2%; in the test on UACC-62 melanoma it was 54.5%. The growth with LOX IMVI melanoma was 20%; with SK-MEL-28 melanoma it was 74.9%.

For the compound `O=C(N=c1oc2ccccc2cc1-c1cc2ccccc2[nH]1)Nc1ccc(Cl)cc1`, the growth is 99.2% with DU-145 prostate; 88.8% in the test with K-562 leukemia; 99.2% with MALME-3M melanoma; 79.5% in the test with MDA-MB-231 breast; 116% with RXF 393 renal; 99.3% in the test with SF-268 CNS. In addition, the growth in the test on SF-295 CNS was 111%; with SF-539 CNS, 90.6%; in the test on UACC-257 melanoma, 108%; in the test with M14 melanoma it was 79.6%; in the test with HCT-15 colon it was 107%; with HT29 colon, 99.8%. The growth in the test on SNB-75 CNS is 78.3%; in the test on SNB-19 CNS it was 97.3%; in the test on U251 CNS it was 104%; in the test on PC-3 prostate it was 86.8%; in the test with SK-MEL-5 melanoma, 99.6%; in the test with UACC-62 melanoma, 83%. The growth in the test on LOX IMVI melanoma is 94.2%; with SK-MEL-28 melanoma, 100%.

Turning to `c1ccc2cc(C[n+]3ccn(CCCCCCn4cc[n+](Cc5ccc6ccccc6c5)c4)c3)ccc2c1`, the growth was 65.9% in the test with DU-145 prostate; 28.3% in the test on K-562 leukemia; 11.2% in the test with MALME-3M melanoma; 84.1% in the test with MDA-MB-231 breast; 87.4% in the test on RXF 393 renal; 55.6% in the test on SF-268 CNS. Also, the growth was 48.3% in the test on SF-295 CNS; 56.3% with SF-539 CNS; 61.9% in the test on UACC-257 melanoma; 69.9% in the test on M14 melanoma; 96.4% in the test with HCT-15 colon; 22.8% with HT29 colon. Moreover, the growth with SNB-75 CNS is 26.7%; in the test on SNB-19 CNS, 48.8%; with U251 CNS, 34.4%; in the test with PC-3 prostate, 65.4%; with SK-MEL-5 melanoma, 42.3%; with UACC-62 melanoma it was 50.1%. The growth in the test with LOX IMVI melanoma was 66.8%; in the test with SK-MEL-28 melanoma it was 63.4%.

With `Cc1ccc2c(n1)C(=O)C(Cl)=C(Nc1ccccc1C(C)C)C2=O`, the growth with DU-145 prostate was 63.2%; with K-562 leukemia, 12%; in the test on MALME-3M melanoma it was 42.5%; with MDA-MB-231 breast it was 30.3%; with RXF 393 renal, 83.6%; in the test on SF-268 CNS it was 86.4%. Further, the growth in the test on SF-295 CNS was 101%; with SF-539 CNS it was 65.9%; with UACC-257 melanoma, 24.9%; in the test on M14 melanoma, 63%; in the test with HCT-15 colon it was 27.6%; in the test with HT29 colon, 106%. In addition, the growth with SNB-75 CNS was 85.7%; in the test on SNB-19 CNS, 76.7%; in the test on U251 CNS it was 80.4%; in the test with PC-3 prostate, 53.9%; in the test with SK-MEL-5 melanoma it was 69%; in the test with UACC-62 melanoma, 45.2%. Moreover, the growth with LOX IMVI melanoma is 14.7%; in the test with SK-MEL-28 melanoma, 65.8%.
